Source: PubChem BioAssay (several laboratories)
E coli growth-1 – counter-screen for AddAB inhibitors: E. coli growth inhibition; E. coli V3065 growth, OD600 absorbance, 18 h; inhibition, % at 11.9 µM; 330,000 compounds, 0.27% hits; AID 449728;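 active = inhibition above the campaign's mean inhibition across all tested compounds plus 3 SD, cut at about 9.9% in these data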;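 also: uninfected addAB+ strain grown without phage in ampicillin broth; 0% = DMSO wells and 100% = ciprofloxacin 0.95 µg/ml wells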
Tat transport – blocks Tat-dependent protein export in E. coli; E. coli MC4100 TorA-mCherry Tat export, fluorescence; inhibition, % at 10 µM; 340,000 compounds, 0.036% hits;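 active = mean replicate inhibition at least 50% and at least half of replicates individually reaching 50%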;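 also: exported cargo escapes ClpAP degradation while cytoplasmic cargo is degraded and loses fluorescence; 0% = median of neutral control wells and 100% = median of NaSCN control wells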
E coli growth-2 – blocks Escherichia coli growth | AID 1053175 | 330,000 compounds, 0.21% hits | OD600 absorbance (test concentration not listed) | OD600, 23 h; stronger effect = lower value;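 active = OD600 absorbance below the run mean of sample wells minus 3.6 SD, in any replicate, cut at about 0.56 in these data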
phage Ecoli inh – E. coli growth loss with phage present | growth absorbance | inhibition, % at 11.9 µM | 360,000 compounds, 0.26% hits; in the data active = inhibition above about 11%
AddAB inh – less growth of phage-infected E. coli with AddAB; E. coli expressing H. pylori AddAB, absorbance growth; inhibition, % at 11.9 µM; 330,000 compounds, 0.29% hits; in the data active = inhibition above about 12%;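 also: 0% = vehicle wells of infected cells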
* = called active by the depositor; i = inactive; x = no result given. Rows were chosen to be rich in hits. Some 0.5% of all compounds tested hit in one or more screens of this group.

SMILES	E coli growth-1	Tat transport	E coli growth-2	phage Ecoli inh	AddAB inh
COc1ccc(OC)c(NC(=O)Nc2cccc3ccccc23)c1	16.1*	-3.7	0.705	2.3	9.8
O=C1CCCCC=CCC(CC(=O)N(CCO)Cc2ccccc2)C(=O)NCC(c2ccccc2)O1 (stereo not drawn)	x	x	0.655	x	x
CCCCCCCCCn1c2c(c(=N)c3c1CCC3)CCC2	10.5*	-10.8	0.494*	x	5.0
NC(N)=N/N=C/c1ccccc1Cl	13.4*	-2.9	x	i	i
CCN1C(=O)C2C(c3ccc(-c4ccccc4)cc3)N3CCCC[C@@]3(C(=O)OC)C2C1=O (stereo partly drawn)	x	x	0.729	x	x
CC(=NNC(=O)c1ccc(Br)cc1)c1cccnc1	x	x	0.65	x	x
OCC(O)C(O)C(OC1OC(CO)C(O)C(O)C1O)C(O)CO (stereo not drawn)	x	x	0.66	x	x
CC(C)n1ncc2c(C(=O)N3CCN(Cc4ccc(Br)s4)CC3)cc(C3CC3)nc21	-3.0	52.7*	0.704	2.1	-0.4
O=C(Nc1ccc([N+](=O)[O-])cc1)Nc1ccc(Cl)cc1F	9.8*	-3.0	0.651	10.7	7.0
NC1=C(Br)C(=O)c2ncccc2C1=O	x	-15.0	x	35.1*	x
CN1CCCCCC1=Nc1ccc([N+](=O)[O-])cc1	1.3	-3.3	0.673	3.9	3.0
CC(=O)NNC(=S)NC(=O)c1ccccc1	1.4	-27.6	0.397*	-2.9	0.0
O=C(CC1NS(=O)(=O)OC2CCCCC12)c1ccccc1 (stereo not drawn)	x	x	0.7	x	x
O=C1Nc2ccc(Br)cc2C12NNc1ccccc1O2 (stereo not drawn)	6.2	-3.5	0.432*	6.1	9.9
CC(C)CC(NC(=O)c1nc[nH]c1C(=O)NCC(=O)OCc1ccccc1)C(=O)OC(C)(C)C (stereo not drawn)	x	x	0.714	x	x
COc1ccccc1NC(=O)CN(Cc1ccco1)C(=O)c1cc2ccccc2o1	-2.7	3.0	0.538*	x	1.6
CCC(=O)Nc1ccc2nc(C)n(CC(=O)Nc3ccccc3)c(=O)c2c1	-4.0	0.3	0.688	3.7	-1.3
O=C(NN=Cc1ccc([N+](=O)[O-])o1)c1ccc(O)cc1	x	x	0.41*	x	x
O=C1CC(c2ccc(S(=O)(=O)NCc3ccncc3)cc2)CN1 (stereo not drawn)	0.9	-7.8	0.73	12.5*	4.0
CCOC(=O)C(N=Nc1sc(C(=O)OCC)c(C)c1C(=O)OCC)=C(C)O	x	x	0.745	x	x
O=C(Nc1ccccc1)Nc1ccc(Cl)c([N+](=O)[O-])c1	6.2	-3.5	0.483*	3.2	7.2
CCC(C)C(NC(=O)C1CCN(C(=O)C(NS(=O)(=O)c2ccc(C)cc2)C(C)C)CC1)C(=O)O (stereo not drawn)	x	x	0.654	x	x
C=CCNc1ncnc2c1[nH]c1ccc(Cl)cc12	5.7	-10.7	0.474*	9.0	6.9
CCOc1cccc(/C=N/Nc2ccc(S(=O)(=O)N(CC)CC)cn2)c1O	11.6*	-5.2	x	13.3*	11.6
O=C1c2cc(Br)ccc2N(Cc2ccc(Br)cc2)S(=O)(=O)C1c1cc(Cl)c(Cl)cc1[N+](=O)[O-] (stereo not drawn)	12.2*	-1.8	x	x	9.9
SMILES	E coli growth-1	Tat transport	E coli growth-2	phage Ecoli inh	AddAB inh
C[C@@]12C(=O)N(CC3CCCO3)CC(=O)N1C1c3ccccc3OCC1C2c1ccccc1 (stereo partly drawn)	x	x	0.694	x	x
COc1cccc(C=NNc2ccc([N+](=O)[O-])cn2)c1O	x	x	0.411*	x	x
COc1ccc(C2C3C(=O)N(C(C)(C)C)C(=O)C3[C@]3(C)C(=O)N(c4ccccc4)C(=O)N23)cc1 (stereo partly drawn)	x	x	0.666	x	x
COC(=O)C1CN(C(=O)c2ccccc2)C(=O)N1 (stereo not drawn)	x	x	0.697	x	x
Cc1ccc(C2CC=C(C(=O)O)CN2S(=O)(=O)c2ccc(C)cc2)cc1 (stereo not drawn)	x	x	0.674	x	x
CN(C)c1ccc(/C=C/c2cccc[n+]2[O-])cc1	1.4	-7.9	x	2.2	1.1
Cc1ccc2c(c1)N(C)/C(=C/c1cccc[n+]1C)S2	-2.1	0.4	0.527*	-0.1	1.5
Cc1ccc(C(C)C)c(OCc2nn(CC(=O)c3ccc(Cl)cc3)c3[n+]2CCCCC3)c1	2.6	44.0	0.071*	3.8	3.4
CCOC(=O)c1cccc(C2=CC(=O)CC(c3ccc(Cl)cc3)C2)c1 (stereo not drawn)	x	x	0.706	x	x
CC(C)NC(=O)N(C)CC1Oc2c(NS(=O)(=O)c3ccccc3)cccc2C(=O)N(C(C)CO)CC1C (stereo not drawn)	x	x	0.692	x	x
Cc1c(-n2c(SCC(C)C)nc3ccccc3c2=O)c(=O)n(-c2ccccc2)n1C	-0.3	-1.3	0.391*	0.4	-1.9
Cc1ccsc1C=C(C(=O)c1ccc(OC(C)C)cc1)c1nc2ccccc2o1	x	x	0.77	x	x
Cc1ccc(NC(=O)Nc2cccc([N+](=O)[O-])c2)cc1F	3.1	0.4	0.484*	10.1	3.6
COc1ccc2c(c1OC)C(=O)OC2C1c2c(cc3c(c2OC)OCO3)CCN1C (stereo not drawn)	-2.7	7.6	0.688	2.9	-3.8
CCCCCCCNC(=O)C1(CC2CC(c3cccc(Br)c3)=NO2)CCNCC1 (stereo not drawn)	2.1	17.3	0.0475*	4.2	0.0
Cc1ccc(C)n1-c1nnc(N2CCC(C(=O)N3CCN(C)CC3)CC2)s1	-2.8	-5.0	0.746	2.7	4.0
O=C(NN1C(=O)c2ccccc2NC1c1ccc([N+](=O)[O-])o1)c1ccc(Br)cc1 (stereo not drawn)	1.9	-1.6	0.687	4.9	3.1
Cc1cccc2c1Sc1ccc(Cl)cc1CC2N1CCNCC1 (stereo not drawn)	0.0	x	0.394*	x	3.0
O=C(CNc1ccccc1)NN=Cc1ccc([N+](=O)[O-])o1	x	x	0.49*	x	x
CCC(=O)NC(=S)NNC(=O)c1ccc(OC)cc1	0.7	12.4	0.458*	-5.8	-1.4
O=C1Nc2ccc(Br)cc2C1(O)c1ccccc1 (stereo not drawn)	-1.2	0.0	0.683	3.2	1.8
O=C(NCc1ccccc1)c1cc(S(=O)(=O)N2CCCCC2)ccc1N1CCOCC1	3.5	-3.1	0.438*	1.8	-0.1
CC(=O)c1ccc(NC(=O)c2ccc(NC(=O)c3ccco3)cc2)cc1	2.4	2.9	0.693	x	3.2
Cc1csc(N=Cc2ccc([N+](=O)[O-])o2)n1	x	x	x	12*	x
